Compound activity (PubChem)
ELG1 repair inh: inhibitors of ELG1-dependent DNA repair in HEK293T cells; HEK293T ELG1-luciferase reporter, luminescence, 16 h; DNA damage induced by 5-fluorouridine; Potency, µM (series often up to 46.1 µM), inactives show at the top dose activity change, negative = inhibition, actives largely listed as inhibitors; hit rate 2.3% among 330,000; AID 504467; note: nearly all actives have a fitted effect of over 55% in size
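Luminescence from the luciferase reporter, measured 30 min after ONE-Glo reagent at room temperature, was the read-out. Beforehand, 2,000 cells per well were exposed for 16 hr at 37 °C to 5-fluorouridine together with compound or vehicle.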
DT40 TDP1 no CPT: qHTS for Inhibitors of human tyrosyl-DNA phosphodiesterase 1 (TDP1): qHTS in cells in absence of CPT; AID 686978, 2013; Potency, µM (highest dose often 46.2 µM), without a hit: at the top dose activity change, negative = growth inhibition, most hits filed as inhibitors; DT40 Tdp1-/- hTDP1 cells, no CPT, ATP luminescence, 48 h; hit rate 15% among 420,000; note: nearly all actives have a fitted effect of over 55% in size
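A cellular qHTS used chicken DT40 cells lacking endogenous Tdp1 but carrying stably transfected human TDP1. Compounds were applied without camptothecin, and cell growth kinetics were judged by ATP-dependent luminescence after ≥48 hr.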
DT40 TDP1 CPT: growth inhibition of DT40 Tdp1-/-;hTDP1 cells with camptothecin (screen for TDP1 inhibitors); hit rate 12% among 420,000; AID 686979; Potency, µM (highest dose often 46.2 µM), for inactives: at the top dose activity change, negative = growth inhibition, usual class: inhibitors; chicken DT40 Tdp1-/-;hTDP1 cells + 20 nM CPT, ATP luminescence, 48 h; note: nearly all actives have a fitted effect of over 55% in size
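Chicken DT40 Tdp1-/- cells stably complemented with human TDP1 were seeded at 400 cells/well in medium containing 20 nM camptothecin, exposed to pin-transferred compounds, and grown at 37 °C for at least 48 hr. Viability was read as ATP luminescence.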
ALOX12 inh: inhibitors of human 12S-lipoxygenase ALOX12; purified 12hLO, xylenol orange hydroperoxide absorbance; Potency, µM (titrated, usually from 108 µM), inactives show at the highest dose activity change, negative = inhibition, usual class: inhibitors; hit rate 1.1% among 580,000
Target sequence (P18054 whole entry, looked up): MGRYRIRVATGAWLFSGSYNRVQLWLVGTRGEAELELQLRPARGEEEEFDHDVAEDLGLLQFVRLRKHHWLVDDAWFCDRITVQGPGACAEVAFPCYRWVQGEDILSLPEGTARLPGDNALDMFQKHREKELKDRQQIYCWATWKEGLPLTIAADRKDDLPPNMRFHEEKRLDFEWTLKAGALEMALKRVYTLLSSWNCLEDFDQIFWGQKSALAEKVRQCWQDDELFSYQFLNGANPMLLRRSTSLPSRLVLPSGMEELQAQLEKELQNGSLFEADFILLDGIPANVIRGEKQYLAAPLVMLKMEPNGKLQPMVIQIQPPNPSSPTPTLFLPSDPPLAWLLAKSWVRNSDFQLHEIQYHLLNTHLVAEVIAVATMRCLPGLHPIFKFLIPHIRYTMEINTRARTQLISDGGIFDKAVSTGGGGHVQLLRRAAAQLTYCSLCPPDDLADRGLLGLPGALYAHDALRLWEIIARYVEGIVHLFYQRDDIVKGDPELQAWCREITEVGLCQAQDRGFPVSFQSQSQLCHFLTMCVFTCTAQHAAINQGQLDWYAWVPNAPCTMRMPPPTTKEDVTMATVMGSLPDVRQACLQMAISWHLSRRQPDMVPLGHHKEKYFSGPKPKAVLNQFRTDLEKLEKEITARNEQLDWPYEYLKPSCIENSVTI
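Purified human 12hLO at 150 nM in 25 mM Hepes, 0.01% Triton X-100, pH 7.0, preincubated 15 min at room temperature with compound. Reaction started with 40 uM arachidonic acid, 30 min at room temperature. Hydroperoxide measured by Fe-xylenol orange, 573/405 nm absorbance ratio.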
VP16 counter: counter-screen for ROR gamma inhibitors: Gal4-VP16 reporter; hit rate 3.5% among 310,000; Potency, µM (doses to about 53.6 µM), for the others: at the top dose activity, negative = inhibition, actives largely listed as inhibitors; Drosophila S2 Gal4-VP16 UAS-luciferase, luminescence, 20 h; AID 2546;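 note: Gal4-VP16 expression switched on by copper sulfate through the metallothionein promoter; nearly all actives have a fitted effect of over 50% in size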
RORg inh: ROR gamma (mouse) transcription inhibition | Drosophila S2 Gal4-RORgamma UAS-luciferase reporter, 20 h | Potency, µM (highest dose often 53.6 µM), inactives show at the highest dose activity change, negative = inhibition, actives largely listed as inhibitors | hit rate 5.4% among 310,000 | AID 2551; note: nearly all actives have a fitted effect of over 60% in size
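Drosophila S2 cells stably expressing Gal4-DBD/mouse RORγ fusion under metallothionein promoter plus UAS-luciferase; compound 1 h, then 700 uM CuSO4 induction for 20 h at ambient temperature; inhibition read as reduced luminescence.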
Numbers without * were called inactive; ? = inconclusive; · = no result shown; [ ] = remark or other dose. Rows were chosen to be rich in hits. Some 15% of all compounds tested hit in one or more screens of this group. Calls come from the whole dose curve; as a rule, active = well fitted curve in the direction sought with a large enough effect; inconclusive = small, poorly fitted or top-dose-only effect, or another doubt; inactive = no such curve, though single readings can be large; an effect the other way counts as inactive or inconclusive. % is set by controls: 0 for no effect and ±100 for the full control effect; potency is the fitted concentration of half-maximal effect.

SMILES | ELG1 repair inh | DT40 TDP1 no CPT | DT40 TDP1 CPT | ALOX12 inh | VP16 counter | RORg inh
O=[N+]([O-])c1cc([N+](=O)[O-])c(Oc2cc(F)cc(F)c2)cc1NN1CCCCC1 | 26.6% | -24.1% | 18.4µM* | 8.7% | · | ·
COC(=O)c1ccc(NC(=S)Nc2ccccn2)cc1 | ? | ? | ? | ? | 1µM* | 1µM*
CCc1nnc(N/N=C/c2c(F)cccc2Cl)n1N | 2.0% | 9.8% | ? | -19.4% | ? | ?
CCCCOCCCNC(=O)C[C@@H]1C[C@@]2(C(=O)OCC)CCCC=C2N(Cc2cccc3ccccc23)C1=O | · | 13µM* | 18.4µM* | ? | · | ·
O=C(C[C@@H]1C/C=C\C[C@@H](NC(=O)OCC2c3ccccc3-c3ccccc32)C(=O)OC[C@@H](Cc2ccccc2)NC1=O)NCCO | -5.0% | 9.2µM* | 7.31µM* | ? | · | ·
COc1cc2c(cc1OC)C(c1ccc(Br)cc1)NC(=O)C2 (configuration not stated) | 5.0% | -16.7% | 2.2% | -23.0% | 24.6% | 30.8%
OCCN1CCN(CCCN2c3ccccc3C=Cc3ccccc32)CC1 | · | 5.96µM* | 8.41µM* | ? | -13.4% | ?
CCc1nc(N2CCCC(C)C2)c2oc3ccccc3c2n1 (configuration not stated) | ? | ? | ? | 0.0% | 3.98µM* | -88.4%
COc1cc(/C=N/O)ccc1Oc1ccc([N+](=O)[O-])cc1[N+](=O)[O-] | -6.4% | 18.4µM* | ? | -0.9% | -9.3% | -22.6%
Cc1ccc(OCc2n[nH]c(=S)n2-c2ccc(Cl)cc2)cc1 | -0.6% | -18.0% | -0.4% | ? | 3.16µM* | -38.0%[1.91 µM]
CN(C)c1ccc(C(=O)N2CCCC(n3cc(-c4nc(C5CC5)no4)nn3)C2)cc1 (configuration not stated) | · | · | · | 21.5% | · | ·
CCCNc1nc(NCc2ccccc2OC)c2cnn(C)c2n1 | · | 13µM* | 14.6µM* | 39.8µM* | · | ·
CCOC(=O)C1(CCOC)CCN(CC(C)Cc2ccc3c(c2)OCO3)CC1 (configuration not stated) | -7.1% | -12.5% | -16.0% | -7.2% | -14.6% | 1.9%
CC(C)Cn1c(SCC(=O)Nc2ccc(C(=O)O)cc2)nnc1-c1ccc(Cl)cc1 | · | · | · | 9.8% | · | ·
CCCCCCCCCC[n+]1ccc(/C=C/c2c[nH]c3ccccc23)c2ccccc21 | · | 2µM* | 1.58µM* | · | · | ·
CCOc1ccc(N(C)S(=O)(=O)c2cc(-c3cc(C)no3)ccc2OC)cc1 | -14.0% | 14.6µM* | 23.1µM* | -2.8% | 1.3% | 26.9%
CSCCC(=O)NCCc1cccs1 | · | · | · | -2.8% | · | ·
COc1cccc(C(=O)NC(=S)Nc2ccccc2N2CCCC2)c1 | -14.1% | ? | 23.1µM* | ? | 12.6µM* | 3.98µM*
COc1ccccc1C(=O)N1CCCC2(C1)C(=NC1CCCCC1)NC(=O)N2c1cc(F)cc(F)c1 (configuration not stated) | · | · | · | 4.8%[6.33 µM] | · | ·
CC(=O)N(/N=C/c1cccc(C)c1)c1nc(-c2ccc(Br)cc2)cs1 | 2.1% | ? | 20.6µM* | -4.5% | -24.1% | 14.6%
O=C(c1ccc(F)cc1)N1c2ccccc2-n2c(nc3ccccc32)C1CCc1ccccc1 (configuration not stated) | · | · | · | -8.2% | · | ·
COC(=O)c1ccc(Cn2c(SCC(=O)NCc3ccccc3)nc3ccccc32)cc1 | · | 23.1µM* | 20.6µM* | ? | · | ·
Cc1cccc2sc(=S)[nH]c12 | · | ? | ? | 31.6µM* | · | ·
COc1ccc(C(N)c2csc(Nc3ccc(C(=O)c4ccccc4)cc3)n2)cc1 (configuration not stated) | · | ? | ? | -8.4% | · | ·
Cc1ccc(CNC(=O)N2CCCC2c2nc(CCOc3ccc(F)cc3)no2)cc1 (configuration not stated) | · | · | · | 2.7% | · | ·
SMILES | ELG1 repair inh | DT40 TDP1 no CPT | DT40 TDP1 CPT | ALOX12 inh | VP16 counter | RORg inh
COC(=O)c1c(-c2ccc(Cl)cc2)noc1N1CCN(c2ccccc2F)CC1 | · | 7.1% | -0.7% | -1.6% | · | ·
O=C(COc1ccc(Cl)cc1)Nc1ccc(CN2CCOCC2)cc1 | ? | ? | -24.1% | ? | · | ·
CCCC1(C(=O)OCC)NC(c2ccc(OC)cc2OC)C2C(=O)N(c3ccccc3)C(=O)C21 (configuration not stated) | 11.6µM* | ? | ? | 0.0% | -14.3% | 47.3%
O=C(NCCCN1CCOCC1)c1ccc(Cl)cc1 | · | -17.6% | 12.0% | · | 1.3% | 1.9%
Cc1cc(Nc2cccc(F)c2)n2nc(-c3ccco3)nc2n1 | · | ? | 18.4µM* | 4.4% | · | ·
CC(NC(=O)CCSc1nc(-c2ccc3c(c2)OCO3)cc(C(F)(F)F)n1)c1ccccc1 (configuration not stated) | ? | ? | 23.1µM* | -19.8% | -5.9% | -17.8%
Cc1ccc(NC(=O)c2cncc(Br)c2)cc1S(=O)(=O)N(C)C | ? | 14.6µM* | ? | -6.3% | 12.3% | 44.9%
CN(C(=O)c1cc(S(=O)(=O)N2CCc3ccccc32)cn1C)C1CCCCC1 | -25.4% | 18.4µM* | 20.6µM* | -1.1% | -1.6% | ?
CC(=O)NC12CC3CC(C1)CC(C(=O)OCC(=O)Nc1ncc(Cl)c(C)c1Cl)(C3)C2 | -12.0% | -18.9% | -18.3% | ? | -1.1% | 0.0%
CCNC(=O)Nc1ccc(-n2nc(C)c(C(=O)OCC)c2C)nc1 | 3.1% | ? | 18.4µM* | -4.6% | 6.5% | 7.1%
CCc1ccc(-n2c(=O)c3ccccc3n(CC(=O)NCc3ccco3)c2=O)cc1 | 3.5% | -15.7% | 1.7% | 2.9% | 5.2% | 26.3%
O=C(NCCSc1c(-c2ccc(Br)cc2)[nH]c2ccccc12)c1ccc(S(=O)(=O)N2CCOCC2)cc1 | · | 4.11µM* | 3.66µM* | -17.2% | · | ·
Cc1nc2ccccc2nc1CN1C(=O)C(=O)N(C2CCCC2)C1=O | · | · | · | 20.4% | · | ·
Cc1ccc(C(=O)C(C)OC(=O)c2ccc3ccccc3n2)cc1 (configuration not stated) | · | · | · | -3.4% | · | ·
CCOC(=O)c1cccc(Nc2nc3ccccc3nc2NS(=O)(=O)c2cc(C)ccc2C)c1 | · | · | · | -26.3% | · | ·
CCc1nc(SCc2cc(=O)c3cc(C)ccc3[nH]2)n[nH]1 | · | -25.6% | 6.0% | -26.5% | · | ·
COc1ccc(C)cc1NC(=O)NCc1ccc2c(c1)CCN2C(=O)c1ccccc1 | · | 20.6µM* | 23.1µM* | -13.8% | · | ·
CCc1ccccc1NC(=O)CNC(=O)c1cc(C2CC2)nc2c1cnn2C(C)C | 12.5% | ? | ? | 6.4% | · | ·
CC(=O)c1c(C)[nH]c(C(=O)OCc2nc3ccsc3c(=O)[nH]2)c1C | 22.2% | -25.0% | ? | 5.7% | · | ·
